In ChEMBL document CHEMBL1961873, “Compounds: GSK PKIS; Assays: Nanosyn kinase panel” (2012) one finds inhibition data, which are given here for eight compounds.

The term inhibition denotes the change of the read-out against control, counted positive when it falls.

Test [1] has as its target T1, Inhibitor of nuclear factor kappa-B kinase subunit epsilon (Homo sapiens) (UniProt Q14164).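 Also: reported values are averaged percent inhibition figures against human IKKε.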
T1 sequence (whole entry): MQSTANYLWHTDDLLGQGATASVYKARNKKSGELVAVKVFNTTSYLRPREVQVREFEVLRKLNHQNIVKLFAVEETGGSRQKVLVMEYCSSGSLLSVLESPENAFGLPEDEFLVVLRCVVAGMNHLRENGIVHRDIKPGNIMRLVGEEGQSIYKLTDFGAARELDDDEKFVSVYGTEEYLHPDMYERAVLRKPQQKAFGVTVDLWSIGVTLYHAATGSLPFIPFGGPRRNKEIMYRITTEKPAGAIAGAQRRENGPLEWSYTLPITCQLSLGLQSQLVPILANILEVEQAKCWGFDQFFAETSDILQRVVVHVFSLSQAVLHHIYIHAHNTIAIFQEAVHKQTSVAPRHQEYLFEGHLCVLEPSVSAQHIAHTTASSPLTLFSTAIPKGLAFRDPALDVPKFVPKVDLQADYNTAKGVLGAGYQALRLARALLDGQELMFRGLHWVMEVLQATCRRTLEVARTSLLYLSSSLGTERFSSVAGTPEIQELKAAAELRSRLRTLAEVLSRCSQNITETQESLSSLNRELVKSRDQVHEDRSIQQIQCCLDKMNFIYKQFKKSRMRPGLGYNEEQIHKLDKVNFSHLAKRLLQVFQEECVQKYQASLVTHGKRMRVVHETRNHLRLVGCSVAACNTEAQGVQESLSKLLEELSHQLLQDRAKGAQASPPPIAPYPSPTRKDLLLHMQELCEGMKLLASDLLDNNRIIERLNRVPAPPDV
To be noted: at 1 µM.

For test [2], the target named is T2, Serine/threonine-protein kinase Nek1 (Homo sapiens) (UniProt Q96PY6).
T2 sequence (whole entry): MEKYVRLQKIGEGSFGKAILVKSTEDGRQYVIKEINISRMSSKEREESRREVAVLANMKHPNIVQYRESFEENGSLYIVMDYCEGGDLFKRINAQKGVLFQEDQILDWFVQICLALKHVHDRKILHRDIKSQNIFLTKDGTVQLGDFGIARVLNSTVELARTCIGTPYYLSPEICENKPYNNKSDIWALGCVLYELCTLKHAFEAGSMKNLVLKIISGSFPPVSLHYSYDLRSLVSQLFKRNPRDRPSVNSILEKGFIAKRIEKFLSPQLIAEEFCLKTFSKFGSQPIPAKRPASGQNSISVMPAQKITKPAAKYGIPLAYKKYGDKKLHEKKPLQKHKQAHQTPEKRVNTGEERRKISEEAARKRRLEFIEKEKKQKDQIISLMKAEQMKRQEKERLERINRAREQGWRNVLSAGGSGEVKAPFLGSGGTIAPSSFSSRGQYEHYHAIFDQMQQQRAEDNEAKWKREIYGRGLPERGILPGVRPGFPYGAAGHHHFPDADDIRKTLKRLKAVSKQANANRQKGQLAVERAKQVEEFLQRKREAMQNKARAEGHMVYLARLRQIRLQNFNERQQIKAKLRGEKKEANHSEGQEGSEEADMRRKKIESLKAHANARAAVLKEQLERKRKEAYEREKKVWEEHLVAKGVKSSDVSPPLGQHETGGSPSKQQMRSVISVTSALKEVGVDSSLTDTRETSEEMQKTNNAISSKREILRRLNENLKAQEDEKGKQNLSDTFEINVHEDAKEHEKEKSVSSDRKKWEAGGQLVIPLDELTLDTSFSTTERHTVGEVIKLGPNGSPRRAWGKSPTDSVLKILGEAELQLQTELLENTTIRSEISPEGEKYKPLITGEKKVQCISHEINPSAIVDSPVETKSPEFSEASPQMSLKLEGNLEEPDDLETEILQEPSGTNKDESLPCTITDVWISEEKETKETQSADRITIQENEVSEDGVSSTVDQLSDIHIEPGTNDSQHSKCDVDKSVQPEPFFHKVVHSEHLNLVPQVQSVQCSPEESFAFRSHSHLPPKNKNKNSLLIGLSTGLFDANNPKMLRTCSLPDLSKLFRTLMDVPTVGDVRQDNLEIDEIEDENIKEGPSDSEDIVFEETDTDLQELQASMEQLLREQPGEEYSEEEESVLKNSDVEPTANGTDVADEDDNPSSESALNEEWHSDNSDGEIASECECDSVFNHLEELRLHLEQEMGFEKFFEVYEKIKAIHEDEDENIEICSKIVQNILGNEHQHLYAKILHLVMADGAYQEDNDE
To be noted: at 0.1 µM.

In test [3] the target is T2, Serine/threonine-protein kinase Nek1 (Homo sapiens). To be noted: at 1 µM.
Test [4] deals with T3, Serine/threonine-protein kinase Nek2 (Homo sapiens) (UniProt P51955).
T3 sequence (whole entry): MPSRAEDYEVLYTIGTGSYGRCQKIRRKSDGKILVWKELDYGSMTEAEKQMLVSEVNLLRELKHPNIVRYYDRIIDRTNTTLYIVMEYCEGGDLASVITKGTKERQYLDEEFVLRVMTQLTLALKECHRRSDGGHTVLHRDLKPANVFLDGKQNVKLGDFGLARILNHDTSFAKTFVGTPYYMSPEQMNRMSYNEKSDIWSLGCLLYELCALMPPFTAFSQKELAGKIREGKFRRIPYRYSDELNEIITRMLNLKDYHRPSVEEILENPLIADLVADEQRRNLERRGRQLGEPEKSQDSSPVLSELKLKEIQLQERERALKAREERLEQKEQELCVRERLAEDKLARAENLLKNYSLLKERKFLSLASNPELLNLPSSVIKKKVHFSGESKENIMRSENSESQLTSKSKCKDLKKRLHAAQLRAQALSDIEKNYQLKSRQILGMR
To be noted: at 0.1 µM.

Test [5] addresses T3, Serine/threonine-protein kinase Nek2 (Homo sapiens). To be noted: at 1 µM.
For test [6], the target named is Serine/threonine-protein kinase Nek6 (Homo sapiens) (UniProt Q9HC98). As to conditions: at 0.1 µM.
Serine/threonine-protein kinase Nek6 (Homo sapiens), sequence (Q9HC98 whole entry): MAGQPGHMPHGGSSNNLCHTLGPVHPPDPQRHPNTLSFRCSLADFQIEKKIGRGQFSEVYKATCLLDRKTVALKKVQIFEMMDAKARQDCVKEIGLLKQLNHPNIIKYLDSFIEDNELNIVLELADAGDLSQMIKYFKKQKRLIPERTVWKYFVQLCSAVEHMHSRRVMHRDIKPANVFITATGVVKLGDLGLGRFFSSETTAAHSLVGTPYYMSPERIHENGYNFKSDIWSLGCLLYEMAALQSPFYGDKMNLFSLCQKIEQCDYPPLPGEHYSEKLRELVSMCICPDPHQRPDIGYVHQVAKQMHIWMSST
Test [7] shares this target. To be noted: at 1 µM.
The target of test [8] is Serine/threonine-protein kinase Nek7 (Homo sapiens) (UniProt Q8TDX7). To be noted: at 0.1 µM.
Serine/threonine-protein kinase Nek7 (Homo sapiens), sequence (Q8TDX7 whole entry, looked up): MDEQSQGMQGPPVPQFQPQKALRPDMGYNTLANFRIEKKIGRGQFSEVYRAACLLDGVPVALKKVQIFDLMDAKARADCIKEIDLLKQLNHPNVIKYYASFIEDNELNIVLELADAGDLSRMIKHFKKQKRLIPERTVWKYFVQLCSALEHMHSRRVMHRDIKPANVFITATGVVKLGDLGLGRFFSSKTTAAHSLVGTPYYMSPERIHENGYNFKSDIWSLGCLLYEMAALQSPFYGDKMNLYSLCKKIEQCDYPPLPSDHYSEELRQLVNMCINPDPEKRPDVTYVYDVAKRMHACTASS
For test [9] the target is unchanged. To be noted: at 1 µM.
In test [10] the target is T4, Serine/threonine-protein kinase Nek9 (Homo sapiens) (UniProt Q8TD19).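 Also: reported value is the mean percent inhibition of NEK9.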
T4 sequence (whole entry): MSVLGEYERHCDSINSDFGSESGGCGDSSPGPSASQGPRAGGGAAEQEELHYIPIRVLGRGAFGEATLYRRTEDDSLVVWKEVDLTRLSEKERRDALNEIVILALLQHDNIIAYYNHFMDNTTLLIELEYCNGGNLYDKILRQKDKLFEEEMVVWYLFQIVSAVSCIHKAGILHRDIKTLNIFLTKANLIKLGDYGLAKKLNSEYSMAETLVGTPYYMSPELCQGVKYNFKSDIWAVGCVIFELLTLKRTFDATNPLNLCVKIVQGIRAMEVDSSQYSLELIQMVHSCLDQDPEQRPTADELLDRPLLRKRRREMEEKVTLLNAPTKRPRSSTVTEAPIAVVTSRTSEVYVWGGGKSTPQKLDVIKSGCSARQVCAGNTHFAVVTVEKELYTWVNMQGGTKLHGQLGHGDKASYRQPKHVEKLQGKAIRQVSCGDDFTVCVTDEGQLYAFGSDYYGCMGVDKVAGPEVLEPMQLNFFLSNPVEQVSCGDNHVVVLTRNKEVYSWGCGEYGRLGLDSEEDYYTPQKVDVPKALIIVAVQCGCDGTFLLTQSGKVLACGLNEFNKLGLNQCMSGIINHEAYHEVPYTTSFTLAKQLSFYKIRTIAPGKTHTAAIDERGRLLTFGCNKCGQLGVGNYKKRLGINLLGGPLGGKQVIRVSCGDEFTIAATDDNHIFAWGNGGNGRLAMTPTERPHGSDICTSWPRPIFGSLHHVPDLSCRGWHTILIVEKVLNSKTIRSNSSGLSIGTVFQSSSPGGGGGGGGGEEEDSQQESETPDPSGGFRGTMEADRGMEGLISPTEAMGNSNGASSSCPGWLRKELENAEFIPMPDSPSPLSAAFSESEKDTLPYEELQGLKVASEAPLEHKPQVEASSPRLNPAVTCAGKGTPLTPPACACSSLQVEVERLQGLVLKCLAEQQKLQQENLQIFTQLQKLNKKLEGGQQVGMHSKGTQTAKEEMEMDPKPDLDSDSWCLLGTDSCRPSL
As to conditions: at 0.1 µM.

Take `Cc1nn(C)c2cc(N(C)c3ccnc(Nc4cccc(S(N)(=O)=O)c4)n3)ccc12`: the inhibition in [1] amounted to 4.76%; in [2], 2.28%; in test [3], 3.95%; in [4], 3.82%; in [5], 5.14%; in test [6] it was 0.43%. Further, the inhibition in test [7] was found to be 1.3%; in test [8], 5.76%; in test [9], 3.53%; in test [10], 8.48%.

`O=C1NC(=O)C(c2ccccc2Cl)=C1Nc1cccc(O)c1`: the inhibition in [1] is 5.16%; in [2], 1.26%; in [3] it was 2.01%; in [4], 3.03%; in test [5], 3.05%; in [6], 1.73%. Besides, the inhibition in test [7] was -0.89%; in test [8], 4.66%; in [9] it was 2.35%; in test [10], 2.76%.

As to `NS(=O)(=O)c1cccc(-c2ccc3c(NC(=O)C4CC4)n[nH]c3c2)c1`, the inhibition in test [1] is -3.2%; in test [2], -0.9%; in [3], -0.76%; in [4], -1.41%; in [5], -0.18%; in [6], -1.88%. Moreover, the inhibition in test [7] was -0.37%; in test [8], 1.22%; in [9] it was -2.64%; in test [10], 4.44%.

As for `COc1ccc(COc2ccc(Cc3cnc(N)nc3N)cc2OC)cc1`, the inhibition in [1] was -2.21%; in test [2], 1.41%; in [3], 1.56%; in test [4], -0.14%; in test [5], -1.4%; in test [6], -0.54%. For the same compound, the inhibition was -3.71% in [7], 2.81% in test [8], 1.75% in test [9] and 0.22% in [10].

For the compound `CS(=O)(=O)CCNCc1ccc(-c2ccc3ncnc(Nc4ccc(OCc5ccccc5)c(Cl)c4)c3c2)o1`, the inhibition in test [1] is -0.15%; in test [2] it was 1.25%; in [3] it was 2.81%; in test [4] it was 1.61%; in test [5], 0.43%; in [6], 3.37%. The inhibition in [7] was -1.04%; in test [8] it was 0.02%; in test [9], 2.5%; in test [10], -1.85%.

In the case of `Nc1nc(-c2ccc3c(c2)C(=Cc2cc(Br)c(O)c(Br)c2)C(=O)N3)cs1`, the inhibition was -0.65% in [1]; -0.4% in [2]; 2.14% in test [3]; -0.41% in test [4]; 2.78% in test [5]; -0.92% in test [6]. The inhibition in [7] is 3.09%; in test [8] it was 2.05%; in test [9], -1.46%; in test [10] it was 2.02%.

Turning to `CC1=C(C(=O)Nc2ccc3[nH]ncc3c2)C(c2ccc3ccccc3c2)CC(=O)N1` (stereo not given), the inhibition in test [1] was 3.81%; in test [2], 1.66%; in [3], 2.46%; in test [4], 2.88%; in [5], 2.9%; in [6] it was -0.05%. The inhibition was 2.48% in [7], 0.42% in test [8], 1.79% in test [9] and 3.14% in test [10].

For the compound `CC1=C(C(=O)Nc2ccc3[nH]ncc3c2)C(c2ccc(F)cc2)NC(=O)N1` (stereo not given), the inhibition was 4.43% in test [1]; 2.09% in [2]; 4.56% in [3]; 3.07% in [4]; 2.73% in [5]; 0.8% in test [6]. Further, the inhibition stood at 0.71% in test [7], 3.54% in [8], 2.72% in [9] and 2.85% in [10].
